# This is a sample that favours compounds with a hit; in the whole collection about 5.7% have one here.
# DAX1 inh-1 – DAX1 (NR0B1) inhibitors, primary screen, cell-based, HEK293, Gal4-DAX1, luciferase luminescence. HEK293 Gal4-DAX1 luciferase reporter. inhibition, % at 6.75 µM. 0.99% of 340,000 active. AID 504766, 2011;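 active means inhibition above the mean over all tested compounds plus 3 SD, cut at about 4.2% in these data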;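 further: inhibition shows as a rise in luminescence from relieved DAX1 repression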
# Target sequence (P51843 207-470 limits assumed): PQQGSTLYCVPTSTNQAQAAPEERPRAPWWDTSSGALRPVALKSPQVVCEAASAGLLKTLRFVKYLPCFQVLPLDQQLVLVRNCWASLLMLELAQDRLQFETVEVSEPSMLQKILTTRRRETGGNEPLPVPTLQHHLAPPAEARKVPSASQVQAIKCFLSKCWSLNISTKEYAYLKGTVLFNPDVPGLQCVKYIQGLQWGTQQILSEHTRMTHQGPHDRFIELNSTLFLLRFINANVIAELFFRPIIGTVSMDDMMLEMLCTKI
# hcDAF-12 act – H. contortus DAF-12 nuclear receptor activators, primary screen, cell-based, luminescence, HEK293, lit1-tk-luc reporter; 1.4% of 370,000 active; activation, % at 6.8 µM; AID 652067, 2013; HEK293 hcDAF-12 lit1-tk-luc reporter; 0% DMSO, 100% Δ7-dafachronic acid;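 active means activation above the mean of all tested compounds plus 3 SD, cut at about 5.5% in these data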
# DAX1 inh-2 – DAX1 (NR0B1) inhibitors on StAR promoter, primary screen, cell-based, luminescence, SF-1 (NR5A1), full-length DAX-1 | HEK293T StAR-luciferase reporter, SF-1/DAX-1 repression relief | inhibition, % at 6.8 µM | 1.1% of 370,000 active | AID 652010, 2013;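 active means inhibition above the mean over all tested compounds plus 3 SD, cut at about 3.6% in these data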;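 further: higher inhibition means more luminescence from relief of DAX-1 repression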
# hgDAF-12 ag – H. glycines DAF-12 receptor agonists, primary screen, cell-based, luminescence, HEK293, GAL4 fusion, UAS-luciferase; HEK293 GAL4-hgDAF12 UAS-luciferase reporter, agonist luminescence; normalized to butyrate control; activation, % at 6.8 µM; 1.8% of 370,000 active; AID 687014, 2013;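 active means activation above a cutoff set at the mean of all screened compounds plus 3 SD, cut at about 10% in these data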
# ssDAF12 agonist – S. stercoralis DAF-12 nuclear receptor activators, primary screen, cell-based, luminescence, HEK293, GRIP1 co-expression, lit1-tk-luc; HEK293 ssDAF-12/GRIP1 lit1-tk-luc reporter; % of 3 µM dafachronic acid response; Nuclear hormone receptor DAF-12 (Strongyloides stercoralis); activation, % at 6.8 µM; AID 652126, 2013; 1% of 370,000 active;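 active means activation above the mean over all tested compounds plus 3 SD, cut at about 0.9% in these data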
# AHR activator – AHR activators, primary screen, cell-based, luminescence, luciferase reporter, human | AHR-responsive luciferase reporter cells | activation, % at 5 µM | 2.5% of 320,000 active; in the data active means activation above about 47%
# AHR act cf – AHR activators, confirmation, cell-based, luminescence, luciferase reporter, human; 87% of 2,300 active; human cells, AHR-responsive luciferase reporter; AID 2845, 2010; activation, % at 9 µM; shares compounds with AHR activator; in the data active means activation above about 49%;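 further: HepG2 hepatoma cells carrying a DRE-driven firefly luciferase reporter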
# PXR act counter – human PXR activators, counter-screen for AHR activator project, cell-based, luciferase luminescence; cell-based PXR reporter; 88% of 2,300 active; activation, % at 11.6 µM; shares compounds with AHR activator; in the data active means activation above about 11%;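 further: human hepatoma DPX-2 cells expressing full-length human PXR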
# A number is an active result; n = inactive; x = no result shown; + = active, no number.
SMILES,DAX1 inh-1,hcDAF-12 act,DAX1 inh-2,hgDAF-12 ag,ssDAF12 agonist,AHR activator,AHR act cf,PXR act counter
O=C(Nc1ccc(C(F)(F)F)cc1)c1ccc2nc[nH]c2c1,n,n,n,n,n,106,98,10
COc1cccc(CNC(=O)CCCC(=O)NC(C)CCc2ccccc2)c1 (stereo unspecified),n,n,n,n,n,n,x,x
Cc1cc(-c2ccccc2)nc2cc(C(=O)NCCCn3ccnc3)nn12,n,x,x,x,x,65.8,x,x
CCCCn1c(N)c(N(CC(C)C)C(=O)c2ccc(-c3ccc(C(C)=O)cc3)o2)c(=O)[nH]c1=O,n,n,n,n,n,n,x,x
CCOc1cccc2sc(NC(=O)c3ccc(Br)s3)nc12,n,n,n,n,n,97,n,13
NS(=O)(=O)c1ccc(NC2=CC(=O)C(=O)c3ccccc32)cc1,n,n,n,n,n,114,n,n
Cc1ccc(-c2onc3ccc(Cl)cc23)cc1,n,n,n,n,n,n,x,x
O=[N+]([O-])c1ccc(N/N=C\c2ccccc2OCc2ccccc2)cc1,n,n,n,n,n,84.7,61.9,46.3
COc1cccc(NC(=O)Nc2cc(NC(=O)Nc3cccc(OC)c3)c(C)nc2C)c1,n,n,n,n,n,91.0,50.2,15.3
O=C(Nc1cc(F)cc(F)c1)c1ccc(NCCCN2CCCCCC2)c([N+](=O)[O-])c1,n,n,n,n,n,83,118,29
Cc1cc(C)cc(N(CCC#N)C(=O)COC(=O)c2nc3nc(C)cc(C)n3n2)c1,n,n,n,n,n,n,x,x
Cc1ccc(CSCC2Nc3ccc(C(=O)N4CCN(c5cccc(C)c5)C(C)C4)cc3NC2=O)cc1 (stereo unspecified),x,x,x,x,x,n,x,x
Cn1ncc(Cl)c1C(=O)Nc1sc2c(c1C(N)=O)CCC2,n,n,n,n,n,121,96,137
CCOC(=O)C1CCN(C(=O)CN2C(=O)c3cccnc3Oc3ccccc32)CC1,n,n,n,n,n,n,x,x
S=c1nc2ccccc2c2nc(-c3ccccc3)[nH]n12,n,n,n,n,n,106,129,23
COC(=O)c1nn(-c2ccc3c(c2)OCO3)cc1O,n,n,n,n,n,n,x,x
[O-][n+]1onc2c1CCc1nnc(-c3ccccc3)cc1-2,n,n,n,n,n,97,80,x
Cc1cc(/C=C2\NC(=S)NC2=O)c(C)n1-c1cccnc1,n,n,n,n,n,100,59,33
COc1ccc(C(=O)NN)cc1COc1ccc(Br)cc1,n,n,n,n,n,102,90,17
COc1ccccc1C(=O)Nc1cccc(SC)c1,n,n,n,n,n,83,85,23
O=C(NN=Cc1c(O)ccc2ccccc12)c1ccncc1,n,n,n,n,n,x,x,x
Nc1cccc(-c2cn3cccnc3n2)c1,n,n,n,n,n,n,x,x
CCOc1ccc(NC(=O)c2oc3ccccc3c2NC(=O)CC)cc1,x,x,x,x,x,95,58,29
O/N=C/c1ccccc1OCc1ccccc1Cl,n,n,n,n,n,n,x,x
COc1ccc(C2CC(=O)c3cnn(-c4nc(C)cc(C)n4)c3C2)cc1 (stereo unspecified),n,n,n,n,n,n,x,x
SMILES,DAX1 inh-1,hcDAF-12 act,DAX1 inh-2,hgDAF-12 ag,ssDAF12 agonist,AHR activator,AHR act cf,PXR act counter
O=C(OCC#CCSc1nnc(-c2cccs2)o1)c1ccc(F)cc1,x,n,x,n,n,x,x,x
O=C(Nc1cccc(Cl)c1)OCCOC(=O)Nc1cccc(Cl)c1,n,n,n,n,n,x,x,x
O=c1cc(CSc2nnc3ccccn23)c2c(ccc3ccccc32)o1,n,n,n,n,n,84,65,29
Clc1ccc2[nH]c(-c3ccccc3)cc2c1,n,n,n,n,n,114.7,137.6,17.0
CCCCn1c(N)c(N(CC)C(=O)c2ccccc2F)c(=O)[nH]c1=O,n,n,n,n,n,n,x,x
CCn1c2ccccc2c2cc(NC(=O)CSc3nnnn3-c3ccccc3)ccc21,n,n,n,n,n,82,133,+
CCOc1ccccc1Oc1cn[nH]c1-c1ccc(OCC(=O)NN)cc1O,n,n,n,n,n,107,68,15
O=C(c1ccc(-c2ccccc2Cl)o1)N1CCCC(C(F)(F)F)C1 (stereo unspecified),n,n,n,n,n,n,x,x
Cc1cccc(NC(=O)CSc2nnc(CNC(=O)c3ccco3)n2C)c1,n,n,n,n,n,n,x,x
O=C(O)CC(Sc1ccc(Cl)cc1)C(=O)Nc1ccccc1 (stereo unspecified),x,n,n,n,n,x,x,x
O=c1oc2ccccc2c(Nc2cccc3cccnc23)c1[N+](=O)[O-],n,n,n,n,n,57,x,x
O=C(Nc1ccccc1)c1ccc(NCCN2C(=O)CCC2=O)c([N+](=O)[O-])c1,n,n,n,n,n,81,110,23
O=C(Nc1cccnc1)c1ccc(F)cc1,n,n,n,n,n,n,x,x
Cc1ccccc1OC(C)C(=O)Nc1ccc2c(c1)OCO2 (stereo unspecified),n,n,n,n,n,102.4,50.8,36.5
COc1ccccc1C(=O)NC(=Nc1nc2ccccc2o1)NC(=O)c1ccccc1OC,n,5.9,n,n,n,107,133,45
CN(C)c1ccc(/C=N/NC(=O)c2ccccc2Cl)cc1,n,n,n,n,n,n,x,x
COc1ccc(OC)c(CCNC(=O)Cn2nc(C)c3c(C)n(-c4ccccc4)nc3c2=O)c1,n,n,n,n,n,n,x,x
CCOC(=O)C1CCCN(C(=O)Cc2ccc(OC)c(OC)c2)CC1 (stereo unspecified),x,n,n,n,n,x,x,x
COc1cc(NC(=O)c2cnc(N)s2)cc(C(=O)Nc2cccc(C(F)(F)F)c2)c1,n,n,n,n,n,n,x,x

# Assay outcomes deposited in PubChem by The Scripps Research Institute Molecular Screening Center.
